Reference: PubChem BioAssay

Tests used:
[1] = test system: Human papillomavirus type 1a protein E7 (residues 44-93); assay: small molecules binding HPV E7 44-93 – biochemical, small-molecule microarray, residues 44-93, 635 nm fluorescence, primary screen (AID 1108); details: fluorescence 635 nm, higher = more signal;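 further: E7 fragment applied at 1 µg/mL in TBST for 1 h at 4 C; score combines spot fluorescence with its signal to noise ratio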
[2] = hepatitis C replication reporter changes, two-sided – Huh7 cells, luciferase reporter, HCV replication inhibitor project, primary screen (AID 1109); details: Huh7 HCV replicon luciferase reporter, 48 h; higher = more signal;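 further: huh7 hepatoma cells harbouring a luciferase neomycin HCV replicon reporter; luciferase luminescence as measure of HCV replicon replication; test concentration not given here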
[3] = biological target: Left-right determination factor 2 (Homo sapiens) (UniProt O00292); assay: small molecules binding LEFTY2 protein – biochemical, small-molecule microarray, 635 nm fluorescence scan, primary screen (AID 1110); details: higher = more signal
Left-right determination factor 2 (Homo sapiens), sequence (O00292 whole entry, looked up): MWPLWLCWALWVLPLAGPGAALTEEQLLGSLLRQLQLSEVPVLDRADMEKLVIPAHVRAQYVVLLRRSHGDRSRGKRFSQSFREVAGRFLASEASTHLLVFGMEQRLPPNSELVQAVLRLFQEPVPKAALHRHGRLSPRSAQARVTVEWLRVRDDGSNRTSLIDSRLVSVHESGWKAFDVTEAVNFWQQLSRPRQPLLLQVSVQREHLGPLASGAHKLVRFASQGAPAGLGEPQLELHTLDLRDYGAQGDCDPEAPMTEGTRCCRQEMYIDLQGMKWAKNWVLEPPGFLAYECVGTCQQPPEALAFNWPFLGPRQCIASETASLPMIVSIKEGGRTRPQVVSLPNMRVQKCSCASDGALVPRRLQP

[4] = biological target: Calmodulin-1 (Homo sapiens) (UniProt P0DP23); assay: small molecules binding calmodulin-1 with EGTA – biochemical, small-molecule microarray, Cy5-labelled CALM1, profiling panel (AID 1111); details: Cy5-CALM1 binding fluorescence, higher = more signal;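 further: labelled calmodulin applied in Tris saline Tween buffer holding calcium plus EGTA and DTT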
[5] = biological target: Calmodulin-1 (Homo sapiens) (UniProt P0DP23); assay: small molecules binding Ca-loaded calmodulin-1 – biochemical, small-molecule microarray, Cy5-labelled CALM1, plus calcium, artefact control for SMM control-protein annotation, profiling panel (AID 1112); details: Cy5-CALM1 binding fluorescence, higher = more signal;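 further: score merges spot fluorescence with signal to noise from triplicate slides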
[6] = probe aWnt5a binding to arrayed compounds – biochemical, biotinylated probe, 635/667 nm fluorescence, primary screen (AID 1113); details: small-molecule microarray, higher = more signal;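 further: score merges 667 nm fluorescence intensity with signal-to-noise per printed feature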
[7] = probe aShh binding to arrayed compounds – biochemical, biotinylated probe, 635/667 nm fluorescence, primary screen (AID 1114); details: small-molecule microarray, higher = more signal;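 further: probe is biotin-labelled aShh protein from a stem cell growth factor screen; measures binding of labelled protein to compounds printed on the slide; score merges feature fluorescence at 667 nm with signal-to-noise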
[8] = probe aNog binding to arrayed compounds – biochemical, biotinylated probe, 635/667 nm fluorescence, primary screen (AID 1115); details: small-molecule microarray, higher = more signal;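 further: probe is biotinylated aNog protein used at 0.15 µg/mL for 1 h at 4 C; z-score combines 667 nm fluorescence of each spot with its signal to noise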
[9] = biological target: Torsin-1A-interacting protein 1 (Homo sapiens) (UniProt Q5JTV8); assay: compound microarray binding of lysate hLAP1 – cell lysate, small-molecule microarray, COS7 lysate, 635/667 nm fluorescence, primary screen (AID 1116); details: 635 nm fluorescence, higher = more signal
Torsin-1A-interacting protein 1 (Homo sapiens), sequence (Q5JTV8 whole entry, looked up): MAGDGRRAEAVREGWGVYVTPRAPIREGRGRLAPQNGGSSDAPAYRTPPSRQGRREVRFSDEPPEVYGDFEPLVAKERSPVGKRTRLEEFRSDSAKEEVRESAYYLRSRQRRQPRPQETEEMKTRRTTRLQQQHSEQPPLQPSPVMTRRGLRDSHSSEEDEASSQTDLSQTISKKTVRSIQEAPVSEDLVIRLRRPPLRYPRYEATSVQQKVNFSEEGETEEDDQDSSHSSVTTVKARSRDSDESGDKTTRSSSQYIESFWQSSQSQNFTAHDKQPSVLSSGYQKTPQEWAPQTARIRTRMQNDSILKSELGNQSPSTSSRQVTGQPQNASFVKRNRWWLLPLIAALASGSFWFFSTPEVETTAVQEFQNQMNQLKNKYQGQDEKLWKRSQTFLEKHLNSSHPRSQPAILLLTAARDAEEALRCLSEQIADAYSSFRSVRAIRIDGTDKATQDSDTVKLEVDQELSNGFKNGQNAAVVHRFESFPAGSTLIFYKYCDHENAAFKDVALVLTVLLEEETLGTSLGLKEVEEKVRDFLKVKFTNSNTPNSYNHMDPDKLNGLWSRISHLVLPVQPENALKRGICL

[10] = biological target: Alpha-bungarotoxin (Bungarus multicinctus) (UniProt P60615); assay: compounds binding labelled alpha-BTX control protein – biochemical, small-molecule microarray, Alexa647 label, 635/667 nm fluorescence, artefact control for SMM control protein annotation, profiling panel (AID 1117); details: alpha-BTX-A647 binding fluorescence, higher = more signal
Alpha-bungarotoxin (Bungarus multicinctus), sequence (P60615 whole entry, looked up): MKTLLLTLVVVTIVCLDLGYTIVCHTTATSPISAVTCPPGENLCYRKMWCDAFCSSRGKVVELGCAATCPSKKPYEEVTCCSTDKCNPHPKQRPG

Structure (SMILES) | composite z-score [1] | z-score [2] | composite z-score [3] | composite z-score [4] | composite z-score [5] | composite z-score [6] | composite z-score [7] | composite z-score [8] | composite z-score [9] | composite z-score [10]
O=C1O[C@H](c2ccccc2)[C@H](c2ccccc2)N2[C@H]1[C@@H](C(=O)NC[C@H](O)c1ccccc1)[C@]1(C(=O)Nc3ccc(C#CCCO)cc31)[C@H]2c1ccccc1OCCO | 1.4 | -1.47 | -0.66 | 0.548 | -0.0628 | -0.147 | 0.149 | -0.0503 | 1.35 | 2.1
C#CCN([C@H](/C=C/C1CC1)[C@@H](O)Cc1ccccc1)[C@@H](Cc1ccccc1)C(=O)OC | -0.197 | -2.64 | 0.0052 | -0.752 | -0.861 | -0.124 | 0.0639 | -0.33 | -0.188 | -0.0484
[N-]=[N+]=NCc1ccccc1C[C@]1(C(=O)N2CCCCC2)N=C(c2ccc(OCCCO)cc2)O[C@H]1c1ccccc1 | 0.809 | -3.2 | -1.05 | 0.816 | 0.407 | 0.105 | 0.134 | 0.437 | 1.11 | -0.049
C=C(COC)C(=O)CC[C@@H](OC(C)=O)c1ccc(OCCO)cc1 | -0.133 | -1.23 | -0.374 | -0.473 | -0.621 | -0.154 | 0.0373 | 0.197 | 0.119 | 1.39
CC1CC/C=C\[C@H]2OC34C=CCN(c5ccc(Cl)cc5)C(=O)[C@H]3N(CCCO)C(=O)[C@]4(C)C2C(=O)O1 (stereo not given in full) | -0.678 | -1.07 | -1.33 | -0.484 | 0.456 | -0.124 | -0.0553 | -0.0211 | -1.06 | -0.859
COC(=O)C1=CC(CCCO)=CC(c2ccc(CN3CCCC3)cc2)N(Cc2sc3ccccc3c2Cl)C=C1C(=O)OC (stereo not given) | 1.34 | -0.574 | 1.17 | 2.96 | 1.22 | 0.0625 | 0.661 | 2.08 | 3.75 | 3.77
CCCCC(=C=CC[C@@H](O)c1cccc(OCCO)c1)C[C@@H](O)COCc1ccccc1 | -0.622 | -1.78 | -0.0756 | -0.613 | -0.285 | -0.096 | -0.0709 | -0.219 | 0.546 | 1.35
NCCCC[C@@H]1NC(=O)[C@H]2C[C@@H](C(=O)O)[C@@H](c3cccc(OCCO)c3)N2C1=O | 1.4 | -1.56 | 1.53 | 0.441 | -0.197 | 0.0017 | 0.166 | 1.33 | 1.07 | 2.12
Cc1ccc(S[C@]2(C(=O)NCC(F)(F)F)CC(=O)N(C3CCCCC3)[C@@H]2c2ccc(CO)cc2)cc1 | 0.82 | -0.759 | -0.431 | 1.26 | 0.27 | -0.1 | 0.0875 | -0.546 | -0.163 | 0.28
COCCOC(=O)N1C(=O)[C@@]2(c3cc(C#CC4(O)CCCCCC4)ccc31)[C@H](c1ccccc1OCCO)N1[C@H](c3ccccc3)[C@H](c3ccccc3)OC(=O)[C@H]1[C@@H]2C(=O)N1CCCCCCC1 | 1.06 | -2.28 | 0.502 | 1.67 | 1.46 | 0.355 | 0.661 | 2.71 | 3.51 | 1.49
C=CC[C@]1(C(=O)N(C)C)COC(c2ccc(OCCCO)cc2)=N1 | 0.326 | 1.55 | -0.616 | 2.62 | -0.372 | -0.113 | 0.334 | -0.246 | 2.09 | 0.113
O=C1c2ccccc2[C@@]2(Cc3ccccc3N(Cc3ccccc3)C2=O)[C@H](c2ccc(CO)cc2)N1Cc1ccccc1 | 0.145 | -0.173 | -1.09 | -0.73 | 0.242 | -0.236 | -0.153 | -0.36 | -0.516 | -0.114
COc1cc(OC)c(C(O)C2C=CC3C(=O)N(c4ccccc4)C(=O)C3N2Nc2ccccc2F)cc1Br (stereo not given) | 1.31 | -1.17 | -0.137 | 1.96 | 0.764 | -0.0462 | 0.279 | 1.62 | 1.63 | 1.92
CCOC(=O)C[C@H]1[C@H](OC(=O)Cc2ccc3c(c2)OCO3)[C@@H](NC(=O)c2ccccc2)c2cc(OCCCO)ccc2N1C(=O)Cc1ccc(OC)cc1 | 0.334 | -1.53 | -0.113 | 1.04 | 0.188 | -0.0545 | -0.0626 | -0.196 | 0.435 | 0.774
COCCOC(=O)N1C(=O)[C@@]2(c3cc(C#CCCO)ccc31)[C@H](C(=O)N1CCc3cc(OC)c(OC)cc3C1)[C@H]1C(=O)O[C@H](c3ccccc3)[C@H](c3ccccc3)N1[C@@H]2c1ccccc1OCCO | 1.4 | -1.75 | 0.473 | 1.43 | 0.013 | 0.186 | -0.0146 | 0.596 | 0.325 | 0.477
Cc1ccc(F)cc1S(=O)(=O)N[C@@H]1CCN(Cc2ccc3c(c2)OCO3)C1 | -0.28 | -1.98 | 0.198 | -0.786 | -0.997 | -0.176 | -0.0626 | -0.12 | 0.636 | 0.445
COCCOC(=O)N1C(=O)[C@@]2(c3cc(C#CC4(O)CCCCCC4)ccc31)[C@H](C(=O)NC[C@H](O)c1ccccc1)[C@H]1C(=O)O[C@H](c3ccccc3)[C@H](c3ccccc3)N1[C@@H]2c1ccc(O)cc1 | -0.132 | -0.68 | 0.0174 | 1.37 | -0.112 | 0.0718 | -0.0055 | -0.111 | 1.14 | 1.61
